# Source: PubChem BioAssay
# CHOP inhibitor – inhibitors of CHOP induction in ER stress response | CHO-K1 CHOP-promoter luciferase, tunicamycin-induced, 15-18 h | inhibition, % at 10 µM | 220,000 compounds, 3.8% hits | AID 2732;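 active means compounds that reduced the stress-induced luciferase reporter signal by more than about 70% of percent inhibition, limit read from the data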;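 further: 0% = tunicamycin plus vehicle and 100% = wells without tunicamycin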
# Lmaj promast – Leishmania major promastigote growth inhibition | inhibition, % at 10 µM | Leishmania major promastigotes, resazurin fluorescence viability | 200,000 compounds, 9% hits | AID 1063; in the data active means inhibition above about 50%;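 further: promastigotes grown with compound for 44 hours at 28 °C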
# Arbovirus inh – antivirals against arbovirus infection; arbovirus infection cell-based antiviral screen; inhibition, % at 10 µM; 200,000 compounds, 0.37% hits; AID 1251; in the data active means inhibition above about 30%
# WT yeast gro inh – growth inhibition of WT yeast, mitochondrial fusion screen; mitochondrial fusion phenotypic screen, WT strain; 190,000 compounds, 2.1% hits; AID 1362; inhibition, % at 10 µM; in the data active means inhibition above about 58%; tested in S. cerevisiae
# * = called active by the depositor; nt = not tested or not shown. In the library only some 12% were active in any assay of this set; here they are far more common.
SMILES,CHOP inhibitor,Lmaj promast,Arbovirus inh,WT yeast gro inh
CCOc1ccc(C(C)=O)cc1CSC(=N)N,2,-2,0,-7
O=C(CCCc1c[nH]c2ccccc12)Nc1ccc2ccccc2c1,25,52*,-10,27
O=[N+]([O-])C1=CC=C2C(=NC3(CCCCC3)N2O)C1=NCCc1ccccc1,40,75*,1,20
CCOC(=O)Cn1c(=NC(=O)C2COc3ccccc3O2)sc2cc(S(N)(=O)=O)ccc21 (centres undefined),23,-1,2,-9
COCCNCCCOc1ccc(C(C)(C)c2ccccc2)cc1,17,99*,-27,3
CCC(C)c1ccc(OCC(=O)Nc2ccc3[nH]c(=O)[nH]c3c2)cc1 (centres undefined),5,-2,-2,-7
CC1=NN(C(C#N)c2ccccc2C)C(C)(C)C1 (centres undefined),8,-1,8,-6
FC(F)(F)c1cc(-c2ccc(Cl)cc2)nc(NCc2cccnc2)n1,89*,-1,-12,10
O=C(COC(=O)CCN=C1NS(=O)(=O)c2ccccc21)NC1CCCCCCC1,-2,nt,nt,nt
NC(=O)C1CCN(c2ncc(C(F)(F)F)cc2Cl)CC1,7,-5,0,-14
O=C(Nc1nc(-c2ccccc2)cs1)C1CCCCN1S(=O)(=O)c1ccc(Cl)cc1 (centres undefined),70*,100*,-10,43
CCCCCC(=O)Nc1nc(C)c(-c2csc(Nc3ccccc3OCC)n2)s1,52,52*,-13,-15
CC(C)CCNC(=O)CCC(=O)NNc1nc2ccccc2c2nc(-c3ccccc3)nn12,79*,7,-10,2
CCCCC(NC(=O)c1ccc(Cl)cc1)C(=O)O (centres undefined),-7,86*,6,-4
COc1ccc(CCn2c(-c3cc([N+](=O)[O-])cc([N+](=O)[O-])c3)nc3nc4ccccc4nc32)cc1OC,23,80*,-11,10
COc1ccc(Cl)cc1NC(=O)COC(=O)CNC(=O)c1ccc([N+](=O)[O-])c(C)c1,22,56*,-1,-5
CCOc1ccc(N2C(=O)CC(SC(=NC)Nc3cccc(OC)c3)C2=O)cc1 (centres undefined),35,13,-2,-11
Cc1cc(C(=O)N/N=C/c2c(C)nn(-c3ccccc3)c2C)c(C)o1,-23,nt,nt,nt
Cc1cc(C)cc(NC(=S)N(Cc2ccc(Cl)cc2)Cc2ccc(C(=O)O)cc2)c1,30,2,-5,12
CCN1CCCC1CNC(=O)C1CCN(C(=O)c2cc3sccc3n2Cc2ccc(F)cc2)CC1 (centres undefined),-3,90*,-23,1
Cn1c(/C(C#N)=C/c2cccc(O)c2)nc2ccccc21,-12,89*,-5,-9
Cc1ccccc1Nc1nc(N)nc(CSCC(=O)Nc2cccc(Br)c2)n1,33,81*,1,-12
O=C(O)COc1ccc(/C=C2\SC(=Nc3ccccc3)N(c3ccccc3)C2=O)cc1,-14,-12,6,-1
Cc1cc(C)c(OCC(=O)Nc2ccccn2)c([N+](=O)[O-])c1,9,2,-1,-4
Cc1ccc(NC(=S)N2CCC(N(C)CC3CCCO3)CC2)c(C)c1 (centres undefined),-3,90*,-5,-7
SMILES,CHOP inhibitor,Lmaj promast,Arbovirus inh,WT yeast gro inh
CCC(C)c1ccc(NC(=S)NCc2cccs2)cc1 (centres undefined),57,67*,-29,6
CCc1ccc(NC(=S)N2CCN(c3cccc(OC)c3)CC2)cc1,72*,11,7,6
Cc1ccc2oc(C(Cl)(Cl)Cl)cc(=O)c2c1,64,56*,-10,37
Fc1ccccc1CSc1nnc(-c2cnccn2)n1Cc1ccco1,23,14,-3,8
Cc1oc2c(c1C(=O)NCc1cccnc1)C(=O)c1ccccc1C2=O,104*,100*,-22,88*
COC(=O)c1ccc(NC(=O)CCN2CCN(Cc3ccccc3)CC2)cc1,36,75*,-5,-19
N#C/C(=C\c1cccnc1)C(=O)NC1CCCCC1,-3,47,-9,7
CC(=O)N1CCN(c2ccc(NC(=O)c3ccc(N4CCCC4)c([N+](=O)[O-])c3)cc2Cl)CC1,-19,24,-10,14
N#C/C(=C\c1cccc([N+](=O)[O-])c1)C(=O)NCc1ccc(Cl)cc1,92*,51*,-29,26
COc1ccc(/C=C/CN2CCCC(CCC(=O)NCc3ccc(F)c(F)c3)C2)cc1 (centres undefined),-5,81*,-25,-1
CC(C)(C)NC(=S)NCC1CC1,21,nt,nt,nt
CCCn1c(SCc2nc(N)nc(N3CCCCC3)n2)nc2c1c(=O)n(C)c(=O)n2C,0,8,1,-9
Cc1cc(Cl)ccc1OCC(=O)NCCOc1nc(N2CCCCC2)nc(N2CCOCC2)n1,89*,-1,-2,-2
CC12CCC(C(=O)N3CCC(Cc4ccccc4)CC3)(C(=O)C1=O)C2(C)C (centres undefined),11,6,-6,21
CCCNC(=O)c1cnc(Sc2ncc(C(F)(F)F)cc2Cl)n1C,6,3,8,-7
O=[N+]([O-])c1ccc(N/N=C2/CCCCC2c2ccccn2)cc1 (centres undefined),10,98*,-10,74*
C/C=C/c1ccc(OCCCCNCc2ccco2)c(OC)c1,8,93*,-32,15
Cc1ccc2c(c1)c1c(n2CC(O)CNC(C)(C)C)CCCC1 (centres undefined),68,82*,-49,32
C/C(=N\NC(=O)CNc1cccc(Cl)c1C)c1cccs1,92*,0,-4,-11
CCOC(=O)C1(Cc2cccc(F)c2)CCN(CC2CC2)CC1,47,5,-11,5
O=c1[nH]c(-c2ccco2)nc2sc3c(c12)CCCC3,-4,33,-14,9
O=C(CNC(=S)NC(=O)c1ccc(Cl)cc1)c1ccccc1,-4,88*,1,-16
Cc1ccc(Nc2nc(N)nc(CN3CCC(C)CC3)n2)c(C)c1,8,62*,-2,-16
Cc1cc(C)cc(OCC(=O)NNC(=O)C2CCCO2)c1 (centres undefined),16,-7,13,-1
CS(=O)(=O)N(CC(=O)NCc1ccncc1)c1cc(Cl)ccc1Cl,-12,-6,-5,-8
SMILES,CHOP inhibitor,Lmaj promast,Arbovirus inh,WT yeast gro inh
O=C(O)CCCNc1ccc([N+](=O)[O-])c(NCCCC(=O)O)n1,-6,-5,1,6
CN1CC(=O)N2[C@H](c3ccc4c(c3)OCO4)c3[nH]c4ccccc4c3C[C@@H]2C1=O,36,nt,20,-3
CCOC(=O)CC(NC(=O)C(CC)c1ccccc1)c1ccccc1Cl (centres undefined),25,95*,-1,5
c1ccc(-c2cn(-c3ccccc3)c3ncnc(N4CCCCC4)c23)cc1,52,29,-10,55
O=C(Oc1ccc2cc(Br)ccc2c1)N1CCCCCC1,85*,30,-4,68*
O=C1c2ccccc2CC1(Cc1ccccc1)Cc1ccccc1,33,23,2,73*
Cn1cc(CNC(=O)c2cc(-c3ccccc3)nc3ccc(Br)cc23)cn1,-10,0,-6,8
CCCCNC(=O)[C@H](CSCc1ccccc1)N1Cc2ccccc2C1=O,1,0,-8,-7
Cc1nnc2n(Cc3ccccc3)c(=O)c3c4c(sc3n12)COC(C(C)C)C4 (centres undefined),56,55*,-7,-11
CCC(CC)=C(C#N)C(=O)NC1CCCCC1,-10,-5,3,-25
Clc1ccc(Oc2nc(Oc3ccc(Cl)cc3)nc(N3CCOCC3)n2)cc1,32,24,8,17
CCOC(=O)C1CCN(CCC(=O)Nc2ccccc2)CC1,39,79*,11,-16
COCCNc1c(-c2ccc(OC)cc2)nc2ccc(Cl)cn12,3,76*,-1,4
